D2 ag-1 – activates the human D2 dopamine receptor. HEK293 T-REx D2 cells, calcium flux agonist mode. actives 0.53% (n = 340,000). activation, % at 2 µM;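 active = activation over 3 SD above normal in the single-dose calcium agonist read, cut at about 30% in these data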
Target sequence (P14416 whole entry, looked up): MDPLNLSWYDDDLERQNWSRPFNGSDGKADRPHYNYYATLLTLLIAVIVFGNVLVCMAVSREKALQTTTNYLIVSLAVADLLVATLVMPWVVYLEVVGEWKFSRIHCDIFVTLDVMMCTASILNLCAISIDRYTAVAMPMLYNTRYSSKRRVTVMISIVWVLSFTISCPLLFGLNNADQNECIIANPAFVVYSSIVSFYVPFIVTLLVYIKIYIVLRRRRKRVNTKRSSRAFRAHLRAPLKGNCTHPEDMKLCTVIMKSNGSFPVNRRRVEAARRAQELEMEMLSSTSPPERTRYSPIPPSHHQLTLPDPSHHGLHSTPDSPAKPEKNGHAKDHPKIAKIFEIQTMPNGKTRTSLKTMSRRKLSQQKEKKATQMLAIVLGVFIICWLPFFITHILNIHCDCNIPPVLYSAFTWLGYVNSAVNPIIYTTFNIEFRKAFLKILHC
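HEK293 Trex D2 cells, tetracycline-induced, o/n 30 C 5% CO2; no-wash Ca dye, RT 30–90 min; 10-cycle baseline, 23 nl cpd added, kinetic Ca read 180 s; agonist hits = positive Ca response.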
D2 PAM-1 – positive allosteric modulators of human D2 dopamine receptor | DiscoveRx D2 beta-arrestin cells, luminescence, 90 min; 100% = 57 uM dopamine signal | potentiation, % (test concentration not listed) | actives 0.23% (n = 360,000) | AID 624464; in the data active = potentiation above about 50%; inconclusive = mostly about 30% to 49%
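PathHunter beta-arrestin assay in DiscoveRx D2 cells. Compounds were added with an EC20 of dopamine (50 nM final) for 90 min at 37 deg C. Luminescence was read 1 h after detection reagent, with 57 uM dopamine as the EC100 control.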
D2 antag – D2 dopamine receptor (human) antagonism. P14416. HEK293 TREx D2 cells, calcium flux, dopamine EC80. inhibition, % at 10 µM. actives 2% (n = 340,000). AID 485344; in the data active = inhibition above about 30%; inactive = below that, where a call was filed
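Compounds are added to dye-loaded, induced HEK293 T-REx cells coupled to calcium release via D2; after a 3 min kinetic read an EC80 dopamine stimulus is given and fluorescence is recorded for 3 more min.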
D2 ag-2 – activates the human D2 dopamine receptor | P14416 | DiscoveRx PathHunter D2 beta-arrestin, luminescence, 90 min; 100% = 57 uM dopamine signal | activation, % (concentration not given with the values) | actives 0.084% (n = 360,000) | AID 624465; in the data active = activation above about 40%; inconclusive = between about 15% and that limit
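DiscoveRx PathHunter D2 beta-arrestin cells (2,100/well) attached overnight, then compound-stimulated 90 min at 37 C in HBSS/10 mM HEPES/0.1% Tween-20 buffer; beta-galactosidase complementation read by luminescence after 1 h at ambient temperature. Dopamine 57 uM final (EC100) as control.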
B2AR arrestin – agonists driving beta-arrestin recruitment to human beta2-adrenergic receptor; P07550; beta-arrestin recruitment to beta2AR, cell-based reporter; Potency, µM (series often up to 46.1 µM), usual class: activators; actives 0.02% (n = 330,000); active = well fitted activation curve with a large enough effect; inconclusive = small, poorly fitted or top-dose-only effect; note: nearly all actives have a fitted effect of over 65% in size
D2 PAM-2 – D2 dopamine receptor (human) potentiation; P14416; HEK293 T-REx D2, calcium flux, EC20 dopamine potentiation; potentiation, % at 10 µM; actives 0.34% (n = 340,000); AID 485347;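 active = potentiation over 3 SD above the plate norm, cut at about 30% in these data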
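Calcium flux readout, no-wash dye, 1 read/s. Inducible HEK293 Trex D2 line, overnight 30 C. Compound alone 180 s (agonist flags), then EC20 dopamine, another 180 s to score potentiation.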
A number is an active result; 0 = inactive; ? = inconclusive; - = not tested or not shown. Compounds with a hit are over-represented: about 2.4% of the library has one in this group of screens.

SMILES | D2 ag-1 | D2 PAM-1 | D2 antag | D2 ag-2 | B2AR arrestin | D2 PAM-2
COc1ccc(-n2nc3c(c2NC(=O)c2c(-c4ccccc4Cl)noc2C)CS(=O)(=O)C3)cc1 | 0 | 0 | 0 | 0 | 0 | 0
CCCC12CN3CCN(CC(C3)/C1=N\NC(=O)c1ccc(F)cc1)C2 | 0 | 0 | 0 | 0 | 0 | 0
NC(=O)CNC(=O)[C@@H]1CC2(CC(c3ccc(Cl)cc3)=NO2)CN1C(=O)c1ccccc1 (stereo partly drawn) | 0 | 0 | 0 | 0 | 0 | 0
COCCOc1ccc(C(F)(F)F)cc1NC(=O)c1ccc(C(F)(F)F)cc1 | 0 | 0 | 59 | 0 | 0 | 0
COc1cc(O)c2c(c1)OC(C)(C)CC2=O | 0 | 0 | 0 | 0 | 0 | -
N#Cc1ccc(NC(=O)COC(=O)CSc2nnc(-c3ccc(Cl)cc3)o2)cc1 | 0 | 0 | 31.3 | 0 | 0 | 0
CC(C)=C(NC(=O)c1ccccc1)C(=O)NC(Cc1ccccc1)C(=O)O (stereo not drawn) | 0 | 0 | 39 | 0 | 0 | 0
O=C(COC(=O)c1ccc(NS(=O)(=O)c2ccc3c(c2)OCCO3)cc1)NCC1CCCO1 (stereo not drawn) | 0 | 0 | 0 | 0 | 0 | 0
CCS(=O)(=O)N1Cc2ccccc2CC1C(=O)Nc1ccc(OC)c(OC)c1 (stereo not drawn) | 0 | 0 | 0 | 0 | 0 | 0
O=C(Nc1cccc(Cl)c1)c1cc(S(=O)(=O)N2CCOCC2)cs1 | 0 | 0 | 35 | 0 | 0 | 0
O=C(c1ccco1)N1CCCC(N2CCN(c3ccccc3F)CC2)C1 (stereo not drawn) | 0 | 0 | 0 | 0 | 0 | 0
COC(=O)C1=CO[C@@H](C)[C@H]2CN3CCc4c([nH]c5ccccc45)[C@@H]3C[C@H]12 | 0 | 0 | 71 | 0 | 0 | 0
Nc1n[nH]c(=S)n1-c1ccc(Cl)cc1 | 0 | 0 | 0 | 0 | 0 | 0
CC1CC(=O)C2=C(C1)Nc1ncnn1C2c1ccccc1 (stereo not drawn) | 0 | 0 | 0 | 0 | 0 | 34.2
O=C(Cc1ccccc1[N+](=O)[O-])NCCc1ccc(F)cc1 | 0 | 0 | 0 | 0 | 0 | 0
Cc1ccc(NC(=O)COC(=O)CNC(=O)c2ccc(Br)cc2)c(C)c1 | 0 | 0 | 0 | 0 | 0 | 0
CCCCC(=O)Nc1cccc(OCc2cc(=O)n3ccccc3n2)c1 | 0 | - | - | - | - | 0
Cc1cc(C)c(NC(=O)CSCc2c(C)noc2C)c(C)c1 | 0 | 0 | 49.1 | 0 | 0 | 0
COCCNC(=O)C(c1ccc(C)o1)N(C(=O)C(=O)NC1CCCCC1)c1ccc(F)cc1 (stereo not drawn) | 0 | 0 | 0 | 0 | 0 | 34
Cc1cccc(COc2ccc(/C=C3/C(=O)N(C)C(=S)N3C)cc2)c1 | 0 | 0 | 31 | 0 | 0 | 0
CC(=O)c1c(OCC(=O)O)ccc2c(C)cc(=O)oc12 | 0 | 0 | 47 | 0 | - | 0
O=C(COC(=O)COc1ccc2c(c1)CCC2)Nc1ccccc1 | 0 | 0 | 0 | 0 | 0 | 0
CC(C#N)Sc1nnc(Nc2ccccc2)s1 (stereo not drawn) | 0 | 0 | 0 | 0 | 0 | 0
CC(C)c1ccc(NC(=O)Cc2cn(C)c3ccccc23)cc1 | 0 | 0 | 49 | 0 | 0 | 0
CCc1cc2ccc(OC)cc2nc1SCC(=O)NNC(C)=O | 0 | 0 | 57 | 0 | 0 | 0
SMILES | D2 ag-1 | D2 PAM-1 | D2 antag | D2 ag-2 | B2AR arrestin | D2 PAM-2
CC1(C)CSC(=NCc2ccccc2)N1C(=O)c1cccc([N+](=O)[O-])c1 | 83.2 | 0 | 54.1 | 0 | 0 | 0
CCOC(=O)C1CCN(C(=O)CCc2nnc3ccc(NCCCN4CCCC4=O)nn23)CC1 | 0 | 0 | 0 | 0 | 0 | 0
COc1ccc(OC)c(N(CC(=O)NCc2ccccc2)S(=O)(=O)c2ccc(OC)c(OC)c2)c1 | 0 | 0 | 0 | 0 | 0 | 0
O=C(CNC(=O)c1cccs1)NCC(=O)OCc1ccc(Cl)cc1 | 0 | 0 | 0 | 0 | 0 | 0
O=C(NCCCN1CCOCC1)c1cc(S(=O)(=O)N2CCOCC2)ccc1Cl | - | 0 | - | 0 | 0 | -
CC[C@](C)(O)c1cc2ccccc2c(=O)o1 | - | 0 | - | 0 | 0 | -
N#Cc1cc2ccccc2nc1SCc1cccnc1 | 0 | 0 | 30 | 0 | 0 | 0
CC(=O)Nc1ccc(S(=O)(=O)N2CCN(Cc3csc(C)n3)CC2)cc1 | 0 | 53.2 | 0 | 0 | 0 | 0
CCCc1nnc(SCC(=O)N2CCCCC2C)n1CC1CCCO1 (stereo not drawn) | - | 0 | - | 0 | 0 | 37.1
CCN1C(=O)[C@H]2[C@@H](c3ccc(-c4ccccc4)c(OC)c3)N[C@@](Cc3ccccc3)(C(=O)OC)[C@H]2C1=O | 0 | 0 | 0 | 0 | 0 | 0
CSCCC(N=C1NS(=O)(=O)c2ccccc21)C(=O)NCCc1ccccc1 (stereo not drawn) | 0 | 0 | 42 | 0 | 0 | 0
Cc1ccc(-n2c(C)cc(C(=O)OCC(=O)N(CC(C)C)C3CCS(=O)(=O)C3)c2C)cc1 (stereo not drawn) | 0 | 0 | 0 | 0 | 0 | 0
O=C1NCN(c2ccccc2)C12CCN(CCCC(c1ccc(F)cc1)c1ccc(F)cc1)CC2 | 0 | 0 | 69 | 0 | 0 | 0
O=C(/C=C/c1cccc(Cl)c1)Nc1ccncc1 | 0 | 0 | 0 | 0 | 0 | 0
CCSc1nnc2ccc(-c3ccco3)nn12 | 0 | 0 | 0 | 0 | 0 | 37
Cc1coc2c1c(C)cc1oc(=O)c(CC(=O)NCC(=O)O)c(C)c12 | 0 | 0 | 0 | 0 | 0 | 0
CC(C)(C)C(=O)COC(=O)c1c2c(nc3ccccc13)CCC2 | 0 | 0 | 0 | 0 | 0 | 39.0
COc1cc(S(=O)(=O)NC2CC(C)(C)NC(C)(C)C2)c(OC)cc1Cl | 0 | 0 | 0 | 0 | 0 | 0
O=S(=O)(c1ccc(Cl)cc1)N(CCCN1CCOCC1)Cc1cccs1 | 0 | 0 | 42.8 | 0 | 0 | 0
S=c1[nH]nc(-c2cnccn2)n1-c1ccccc1 | 0 | 0 | 0 | 0 | 0 | 0
COc1ccc(N(C(=O)CCl)C(C)(C(=O)Nc2c(C)cccc2C)c2ccccn2)cc1 (stereo not drawn) | 0 | 0 | 0 | 0 | 13µM | 0
Cc1ccc(NC(=O)CSCc2c(C)noc2C)cc1C | 0 | 0 | 0 | 0 | 0 | 0
Cc1cc(C)c2c(=O)cc(C(=O)NCc3ccc(S(N)(=O)=O)cc3)oc2c1 | 0 | - | - | - | - | 0
COc1cc(C2Nc3cc(C)c(C)cc3NC3=C2C(=O)CC(C)(C)C3)ccc1OC(C)=O (stereo not drawn) | 0 | 0 | 0 | 0 | 0 | 0
Cc1nc2ccc(NC(=O)c3cc([N+](=O)[O-])cc([N+](=O)[O-])c3Cl)cc2s1 | 0 | 62.7 | 0 | 0 | 0 | 0
CC1CCCN(C(=O)N2c3ccccc3Sc3ccccc32)C1 (stereo not drawn) | 0 | 0 | 0 | 0 | 0 | 0

Bioassay records: PubChem BioAssay, National Center for Advancing Translational Sciences (NCATS)
